Laboratory results as given in PubChem BioAssay (NCI).
The panel holds about 83,000 compounds, 20% with a hit somewhere; the sample as a whole holds those more often.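 The test compound was applied at a single concentration to cells in 96-well plates for 48 hours, and percent growth was recorded.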 A number with no mark means an inactive call. The source made the active and inactive calls. The calls were made as follows: active = growth percent below 10; inactive = the rest.

What follows are compounds tested on M14 melanoma (assay: NCI-60 one-dose screen, 48 h (100 = growth as untreated, 0 = no growth, -100 = all killed)). Conditions: 10 µM unless noted.
With COc1cc2c3c(c1)nc(C)n3CCC2 the growth was 100%. Work on Cc1sc2c(c1C)c(=O)nc1c(-c3nc4ccccc4s3)n[nH]n12 yielded a growth of 98.6%. For COc1cc2c(cc1OCCCCCN1CCN(c3ncnc4ccccc34)CC1)N=CC1CCCN1C2=O (centres undefined), the growth was -66.9% (active). With COc1cc2c(cc1OCCCCN1CCN(CC(=O)Nc3ccc(Cl)cc3C(=O)c3ccccc3Cl)CC1)N=CC1CCCN1C2=O (centres undefined) the growth was -67.6% (active). Compound CCOC(=O)C1=C(C)NC(=O)NC1c1cc(=O)oc2ccc(C)cc12 (centres undefined) has a growth of 102%. COc1ccc2nc3cc(Cl)ccc3c(Nc3ccc(N(C)C)cc3)c2c1 was tested, and the growth was 98.2%. For C[C@@H](C[C@H](CCO)c1cc(C(F)(F)F)cc(C(F)(F)F)c1)c1ccc2ccccc2c1, the growth was 79.7%. In the case of COc1ccc2c(CCCc3ccc(Cl)cc3Cl)c3[n+](cc2c1OC)CCc1cc2c(cc1-3)OCO2, the growth is reported as -24.5% (active). With COc1cc2c(cc1OCCCCCCN1CCN(c3ncnc4ccccc34)CC1)N=CC1CCCN1C2=O (centres undefined) the growth was -85.5% (active). Compound c1cc[n+](Cc2c3ccccc3cc3c2ccc2ccccc23)cc1 has a growth of 62.3%. For CC(C)[C@@H]1CC[C@]2(CO2)[C@@H]2C(=O)OCC(C(=O)O)=C[C@H]21, the growth was -48.5% (active). For N#Cc1c(NC(=O)c2cccs2)[n+]([O-])c2ccc(F)cc2[n+]1[O-], the growth was 101%. CC(CCCC(=O)O)c1ccoc1 (centres undefined) was tested, and the growth was 97.2%. For CCCCCCCC(=O)SCC/C=C/[C@@H]1CC(=O)NCc2nc(co2)C2=N[C@@](C)(CS2)C(=O)N[C@@H](C(C)C)C(=O)O1, the growth was -3.25% (active). Work on Nc1c(C(=O)c2ccccc2)sc2nc(-c3cccs3)ccc12 yielded a growth of 30.2%. In the case of COc1ccc2c(CCCCC(c3ccccc3)c3ccccc3)c3[n+](cc2c1OC)CCc1cc2c(cc1-3)OCO2, the growth is reported as -76.1% (active). With CC(C)(C)C(=O)OCOP(=O)(OCOC(=O)C(C)(C)C)C1CCCN(OC(=O)c2ccccc2)C1=O (centres undefined) the growth was 47.2%. In the case of O=C(Cc1ccccc1)Nc1nnc(NC2CCN(c3nnc(NC(=O)Cc4ccccc4)s3)CC2)s1, the growth is reported as 85.2%. Work on CCCCCCC1(/C=N/NC(N)=O)NC(=O)NC1=O (centres undefined) yielded a growth of 97.3%. With CC(N)C(Cc1ccc(Cl)cc1)c1ccc(Cl)cc1 (centres undefined) the growth was 47.6%. CC(C)[C@@H](C)/C=C/[C@@H](C)[C@H]1CCC2=C3C=CC4=CC(=O)CC[C@]4(C)[C@H]3CC[C@@]21C gave a growth of 98.6%. CCOC(=O)C1=C(C)N=C2Sc3cc(OC(F)(F)F)ccc3N2[C@H]1c1ccccn1 gave a growth of 27.3%. In the case of COC(=O)[C@]12CC[C@@H](C)[C@H](C)[C@@H]1C1=CC[C@@H]3[C@@]4(C)C(c5cnco5)=C[C@@](C)(CO)C4=CC[C@@]3(C)[C@]1(C)CC2, the growth is reported as 63.4%. In the case of C=C1C(=O)O[C@H]2[C@H]1CC/C(Cn1cc(-c3cc(C)c(C)cc3C)nn1)=C\CC[C@@]1(C)O[C@@H]21, the growth is reported as -57.3% (active). In the case of C=C1C(=O)O[C@H]2[C@H]1CC/C(CNC(=O)c1cc3cc(OC)ccc3[nH]1)=C\CC[C@@]1(C)O[C@@H]21, the growth is reported as -42.4% (active). C=CCC(=O)N[C@H](/C=C/C(=O)O)Cc1ccc(-c2cc(Cl)cc(Cl)c2)cc1 was tested, and the growth was 92.2%. Compound NN1C(=O)CSC1=S has a growth of 97.6%. CC(=O)C(C(C)=O)C(c1ccccc1)C(C(C)=O)C(C)=O showed a growth of 96.5%. COc1cc(NCCN(CC(C)C)CC(C)C)c2ncc(C)cc2c1 showed a growth of 61%. With COc1ccc2c(CCC(c3ccccc3)c3ccccc3)c3[n+](cc2c1OC)CCc1cc2c(cc1-3)OCO2 the growth was 2.51% (active). For O=C1CC(c2ccc3c(c2)OCO3)c2ncn(-c3ccc(Cl)cc3)c2N1 (centres undefined), the growth was -2.01% (active). With Clc1nc(Cl)c2ncn(CC#CCn3cnc4c(Cl)nc(Cl)nc43)c2n1 the growth was 7.78% (active). COc1ccc(C2CC(=O)c3c(O)c(OC)c(OC)c(OC)c3O2)c(O)c1 (centres undefined) gave a growth of 12.6%. Work on C[N+](C)(CCOC(c1ccccc1)c1ccccc1)CC(=O)OCc1ccccc1 yielded a growth of 91.3%. For Nc1c2c(c(O)c3c1=C(CO)C=N3)=NCCS2, the growth was -89.7% (active). With Cc1cccc(NC(=O)[C@@H]2c3ccccc3C(=O)N(c3ccc(Cl)cc3)[C@H]2c2ccc(Cl)cc2)n1 the growth was 45.8%. CC(N)C(Cc1ccccc1)c1ccc(Cl)cc1 (centres undefined) was tested, and the growth was 82.6%. C=CCCCC(=O)CCC(=O)OCC1O[C@@H](O[C@@H]2C(O)[C@@H](OC(C)=O)C(C)O[C@H]2O[C@H](CC=C)CCCCC)C(O)[C@@H](OC(=O)/C(C)=C/C)[C@@H]1OC(=O)/C=C/c1ccccc1 (some centres undefined) was tested, and the growth was -10.3% (active). With COc1ccc2c(c1OC)C(=O)O[C@@H]2[C@H]1c2c(c(C#CC#Cc3ccc(F)c(F)c3)c3c(c2OC)OCO3)CCN1C the growth was 90.6%.
